# From PubChem
# HT1080-NT tox = qHTS for induction of synthetic lethality in tumor cells producing 2HG: qHTS for the HT-1080-NT fibrosarcoma cell line. AID 686970, 2013. 360,000 tested, 1.6% active. Potency, µM (doses to about 46.1 µM), for the others: at the top dose activity, negative = less viability, most hits filed as cytotoxic. HT-1080-NT fibrosarcoma viability, CellTiter-Glo ATP luminescence, 48 h;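 further: NT is the 2HG producing partner of a matched IDH1 knockdown line; potency means the concentration at half of the fitted maximal effect; 0% = DMSO-treated cells and -100% = media-only wells without cells; nearly all actives have a fitted effect of over 55% in size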
#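 Viability of the 2HG-overproducing fibrosarcoma line after 48 hours of compound exposure at 37 degrees C was determined by luminescence with CellTiter-Glo, and concentration-effect curves were then fitted and categorized.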
# uPA generation = qHTS for Inhibitors of Cell Surface uPA Generation; cell surface uPA generation assay, qHTS; 330,000 tested, 0.31% active; Potency, µM (top dose mostly 38.3 µM), for the others: at the top dose activity change, negative = inhibition, hits mostly inhibitors; active means well fitted inhibition curve with a large enough effect; inconclusive means small, poorly fitted or top-dose-only effect; inactive means no such curve, though single readings can be large or run the other way; tested in mouse RAW 264.7 cells; further: potency means the concentration at half of the fitted maximal effect; nearly all actives have a fitted effect of over 55% in size
# IL-1B inflam inh = qHTS for Inhibitors of Inflammasome Signaling: IL-1-beta AlphaLISA Primary Screen | THP-1 LPS/ATP IL-1B secretion, AlphaLISA, 16 h; hits give low values | activity change, % at 57.5 µM | 360,000 tested, 4.7% active | AID 743279, 2014; in the data active means activity change below about -50%; inconclusive means mostly about -30% to -49%
#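 Secreted IL-1B measured by AlphaLISA bead assay after 16 h compound exposure of THP-1 cells; compounds (final up to 57.5 uM) added 1 h before LPS (250 ng/mL) and ATP (1.25 mM) stimulation; lower signal means less secretion.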
# DT40 TDP1 CPT = qHTS for Inhibitors of human tyrosyl-DNA phosphodiesterase 1 (TDP1): qHTS in cells in presence of CPT. chicken DT40 Tdp1-/-;hTDP1 cells + 20 nM CPT, ATP luminescence, 48 h. Potency, µM (highest dose often 46.2 µM), inactives show at the top dose activity change, negative = growth inhibition, usual class: inhibitors. 420,000 tested, 12% active; further: potency means the concentration at half of the fitted maximal effect; nearly all actives have a fitted effect of over 55% in size
#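 Chicken DT40 Tdp1-/- cells complemented with human TDP1, 400 cells/well, exposed to compounds plus 20 nM camptothecin for at least 48 h at 37 C; viability read as ATP content by CellTiter-Glo luminescence.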
# DT40 TDP1 no CPT = qHTS for Inhibitors of human tyrosyl-DNA phosphodiesterase 1 (TDP1): qHTS in cells in absence of CPT. DT40 Tdp1-/- hTDP1 cells, no CPT, ATP luminescence, 48 h. Potency, µM (top dose mostly 46.2 µM), without a hit: top-dose activity change, negative = growth inhibition, usual class: inhibitors. 420,000 tested, 15% active. AID 686978, 2013; further: potency means the concentration at half of the fitted maximal effect; nearly all actives have a fitted effect of over 55% in size
#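 Camptothecin absent (DMSO only). Human TDP1-complemented DT40 knockout cells, 400 cells/well, 37 °C for minimum 48 hr; ATP measured via CellTiter-Glo, 30 min dark incubation, luminescence.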
# HT1080 IDH1KD tx = qHTS for induction of synthetic lethality in tumor cells producing 2HG: qHTS for the HT-1080-IDH1KD cell line; HT-1080 IDH1 knockdown viability, ATP luminescence, 48 h; Potency, µM (titrated, usually from 46.1 µM), for inactives: at the top dose activity, negative = toxicity, actives largely listed as cytotoxic; 360,000 tested, 2% active;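 further: potency means the concentration at half of the fitted maximal effect; 0% = DMSO wells and -100% = cell-free medium wells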
#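 Viability of IDH1-knockdown HT-1080 fibrosarcoma cells was assessed by CellTiter-Glo after 48 h at 37 °C with titrated compound; concentration-effect curves were classified by fit quality and response size.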
# Numbers without * were called inactive; i = inactive; ? = inconclusive; nt = no result given. Hits are enriched below; roughly 19% of the tested compounds scored in any of these assays. Unless noted, the call rests on the fitted dose curve; in most records, active means well fitted curve in the direction sought with a large enough effect; inconclusive means small, poorly fitted or top-dose-only effect, or another doubt; inactive means no such curve, though single readings can be large; an effect the other way counts as inactive or inconclusive. Unless noted, on the % scale 0 is the no-effect control and ±100 the full control effect.
SMILES,HT1080-NT tox,uPA generation,IL-1B inflam inh,DT40 TDP1 CPT,DT40 TDP1 no CPT,HT1080 IDH1KD tx
O=C(Nc1ccccc1)C1=C[C@H](c2ccc(Br)cc2)C[C@H](OCc2ccc(CO)cc2)O1,-18%,1%,-53*,29µM*,?,-3%
COc1ccc(NS(=O)(=O)c2cc(N)ccc2N2CCCCC2)cc1,-5%,-27%,11,?,-12%,0%
CCCNC(=O)c1sc2c(c1C(=O)Nc1ccccn1)CCCC2,-3%,4%,-8,26µM*,18µM*,-3%
Cn1c(SCC(=O)N2CCCc3ccccc32)ncc(C(=O)Nc2ccccc2)c1=O,nt,nt,nt,-12%,0%,nt
Cc1ccc(-c2cc(C(F)(F)F)n3nc(C(=O)Nc4ccc(Cl)c(C(F)(F)F)c4)cc3n2)cc1,nt,nt,nt,-8%,0%,nt
Cc1noc(C)c1-c1cncnc1-n1ccnc1,nt,nt,nt,9%,-1%,nt
O=C(CSc1nc2c(c(=O)[nH]1)CN(Cc1ccc(F)cc1)CC2)Nc1ccc(F)cc1,7%,2%,13,21µM*,16µM*,3%
CC(C)(C)c1ccc(OCCN2CCCC2)cc1,11%,2%,14,-12%,3%,9%
Cc1ccc(C)c(N2CCN(C(=S)Nc3ccc4nc(N5CCN(C)CC5)cc(C)c4c3)CC2)c1,?,-1%,22,16µM*,12µM*,?
O=C1NC(Cc2c[nH]c3ccccc23)C(=O)N1Cc1cccc2ccccc12 (configuration not stated),?,4%,-101*,-27%,?,?
COC(=O)CCC(NS(=O)(=O)OCC(Cl)(Cl)Cl)c1ccccc1 (configuration not stated),6%,-12%,25,-28%,?,2%
CC[C@]1(C(=O)OC)[C@H]2C(=O)N(Cc3ccccc3)C(=O)[C@H]2[C@H]2CN=C(SCC(=O)c3ccccc3)N21,-3%,-4%,0,?,?,-6%
O=C(NCCCO)C(=O)Nc1cc2c3c(c1)CCN3C(=O)CC2,-2%,-1%,17,13%,4%,0%
COc1cccc(-c2ncc3ccccc3c2COC(=O)c2ccco2)c1,-3%,-5%,34,?,?,-4%
C=CCN(c1ccccc1)S(=O)(=O)c1cccc(C(=O)Nc2ccc(N3CCOCC3)cc2)c1,-15%,-4%,0,9.2µM*,2.6µM*,?
COc1ccc(C(CNC(=O)c2ccccc2SC)N(C)C)cc1 (configuration not stated),18%,-5%,-5,-3%,-11%,21%
COc1ccc(C(=O)NCC2(N3CCN(C)CC3)CCCCC2)cc1,nt,nt,nt,2%,6%,nt
O=S(=O)(Nc1ccccn1)c1ccc(Cl)c2ccccc12,-10%,1%,28,-6%,-8%,-4%
CC1(c2ccc([N+](=O)[O-])cc2)NC(=O)N(CC(=O)Nc2ccc(N3CCCCC3)cc2)C1=O (configuration not stated),-15%,3%,-2,?,18µM*,-11%
COc1ccc(NC(=O)C2CCN(c3nc(-c4ccc(OC)cc4)no3)CC2)cc1,2%,5%,-4,?,?,-4%
O=C(NCCN1C(=O)S/C(=C\c2cccc(Cl)c2Cl)C1=O)C1=COCCO1,?,-9%,i,1.5µM*,2.6µM*,?
CC(C)SCCCOc1ccc(C(C)(C)C)cc1,12%,2%,16,8%,?,11%
CC(NC(=O)c1ccccc1)C(=O)NC1=NCCS1 (configuration not stated),-4%,3%,-1,-1%,0%,1%
CCCCc1c(-c2ccccc2OC)ncn1CCc1cccc(Cl)c1,18µM*,nt,-25,16µM*,21µM*,?
CCOc1ccc(CCN2C(=S)N([C@@H](Cc3ccccc3)CN3CCC[C@@H]3CN3C(=S)NC[C@@H]3Cc3ccc(O)cc3)C[C@@H]2CC(C)C)cc1,-16%,nt,-20,9.2µM*,9.2µM*,-19%
SMILES,HT1080-NT tox,uPA generation,IL-1B inflam inh,DT40 TDP1 CPT,DT40 TDP1 no CPT,HT1080 IDH1KD tx
Cc1nc(C(F)(F)F)ccc1C(=O)N1CCC1(C)C(=O)NS(C)(=O)=O (configuration not stated),27%,nt,-2,0%,-2%,26%
Cc1cc(NCc2ccccc2)nc(-c2ccccc2O)n1,-15%,-11%,-6,?,?,-23%
O=C(N/N=C(\c1ccccc1)c1ccccn1)c1ccccc1Cl,-15%,9%,-104*,?,?,?
CC(C)=CCCC(C)NC(=O)NC1CCCCC1 (configuration not stated),-3%,3%,5,?,16µM*,0%
O=C(C1CCN(S(=O)(=O)c2ccccc2)CC1)N1CCN(c2ccccc2)CC1,?,-4%,i,?,21µM*,-19%
N#CCCN(C(=S)Nc1ccc(S(=O)(=O)N2CCOCC2)cc1)c1ccccc1F,0%,4%,-1,-23%,-27%,-4%
CC(=O)Nc1cc(-c2cccc(CO)c2)cn2c(-c3ccc(F)cc3)cnc12,-2%,nt,-23,23µM*,?,-19%
Cc1ccn2c(=O)nc(SCC(=O)NCCc3ccccc3)nc2c1,8%,-10%,3,-2%,-8%,15%
Cc1sc2ncnc(SCC(=O)N3c4ccccc4Sc4ccc(Cl)cc43)c2c1C,14%,1%,15,-10%,?,15%
CCCS(=O)(=O)c1c(S(=O)(=O)CCC)c2cnccn2c1C(=O)c1ccc(OC)cc1,-9%,-3%,-4,-10%,?,0%
CC(C)(C)C(=O)Nc1ccc(/C=C/C(=O)c2ccco2)cc1,?,-8%,-102*,?,?,23µM*
CC(=O)Oc1ccc(Cn2c(C)c(C(=O)NC3CC3)sc2=O)cc1,0%,nt,64,-26%,-21%,1%
CS(=O)(=O)Nc1cccc(C2=NN(C(=O)c3ccccc3Cl)C(c3ccccc3O)C2)c1 (configuration not stated),-13%,-2%,24,15µM*,29µM*,-11%
CCOC(=O)C1CCN(C(=O)CNC(=O)Cn2c(C)cc3ccccc3c2=O)CC1,-1%,-2%,-15,3%,-16%,14%
